# HT1080 IDH1KD tx = kills HT-1080 cells with IDH1 knockdown. HT-1080 IDH1 knockdown viability, ATP luminescence, 48 h. Potency, µM (top dose mostly 46.1 µM), hits mostly cytotoxic. hit rate 2% among 360,000. AID 686971
#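 Assay cells: HT-1080 with IDH1 knockdown, 750 per well, RPMI/5% FBS. Exposure: 48 h at 37 °C following 2 h pre-incubation. Read: CellTiter-Glo luminescence; fitted concentration-response, curve class assigned.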
# KB-V1 cytotox = kills drug-selected multidrug resistant KB-V1 cells. KB-V1 MDR cells viability, CellTiter-Glo, 72 h. Potency, µM (titrated, usually from 46.1 µM), hits mostly cytotoxic. hit rate 3.4% among 400,000. AID 1347076; note: nearly all actives have a fitted effect of over 60% in size
#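 qHTS viability screen in drug-selected KB-V1 MDR cells: 72 h compound treatment at 37 degrees C, ATP luminescence end point.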
# TDP1 cell CPT = DT40-hTDP1 cell growth loss with CPT; chicken DT40 Tdp1-/-;hTDP1 cells + 20 nM CPT, ATP luminescence, 48 h; Potency, µM (titrated, usually from 46.2 µM), most hits filed as inhibitors; hit rate 12% among 420,000; note: nearly all actives have a fitted effect of over 55% in size
#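 Chicken DT40 Tdp1-/- cells stably complemented with human TDP1 were seeded at 400 cells/well in medium containing 20 nM camptothecin, exposed to pin-transferred compounds, and grown at 37 °C for at least 48 hr. Viability was read as ATP luminescence.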
# KB-3-1 cytotox = KB-3-1 parental cell cytotoxicity; AID 1347075; hit rate 1.4% among 400,000; Potency, µM (highest dose often 46.1 µM), actives largely listed as cytotoxic; KB-3-1 viability, CellTiter-Glo ATP luminescence, 72 h; note: nearly all actives have a fitted effect of over 60% in size
#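 Cells are dispensed, compounds pinned in, plates held at 37 °C for 72 h, then CellTiter-Glo is added and luminescence read after 10 minutes. Cell line: parental KB-3-1 in phenol-red-free DMEM, 10% FBS.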
# HT1080NT lethal = kills 2HG-producing HT-1080-NT fibrosarcoma cells. HT-1080-NT fibrosarcoma viability, CellTiter-Glo ATP luminescence, 48 h. Potency, µM (highest dose often 46.1 µM), actives largely listed as cytotoxic. hit rate 1.6% among 360,000. AID 686970;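 note: NT is the 2HG producing partner of a matched IDH1 knockdown line; nearly all actives have a fitted effect of over 55% in size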
#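 Fibrosarcoma NT cells, 750 per well in 5% FBS RPMI, were exposed to compound for 48 hours. Viability: CellTiter-Glo luminescence.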
# DT40 TDP1 no CPT = qHTS for Inhibitors of human tyrosyl-DNA phosphodiesterase 1 (TDP1): qHTS in cells in absence of CPT; DT40 Tdp1-/- hTDP1 cells, no CPT, ATP luminescence, 48 h; Potency, µM (series often up to 46.2 µM), hits mostly inhibitors; hit rate 15% among 420,000; AID 686978, 2013; note: nearly all actives have a fitted effect of over 55% in size
#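 Growth of hTDP1-complemented DT40 Tdp1-knockout cells is measured by ATP luminescence after at least 48 hr compound exposure at 37 °C, with DMSO substituting for the 20 nM CPT used in the parallel screen.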
# Numbers stand for hits; – = inactive; ? = inconclusive; · = no result shown; [ ] = dose if it differs, or a comment. An excerpt weighted towards active compounds, which were near 19% of everything screened. Calls come from the whole dose curve; as a rule, active = well fitted curve in the direction sought with a large enough effect; inconclusive = small, poorly fitted or top-dose-only effect, or another doubt; inactive = no such curve, though single readings can be large; an effect the other way counts as inactive or inconclusive.
SMILES,HT1080 IDH1KD tx,KB-V1 cytotox,TDP1 cell CPT,KB-3-1 cytotox,HT1080NT lethal,DT40 TDP1 no CPT
CC(C)[C@H](NC(=O)[C@H]1N2C(=O)c3ccccc3C2SC1(C)C)C(=O)NCc1ccco1 (stereo not given in full),–,–,–,–,–,–
O=C(NCCN1C(=O)S/C(=C\c2ccc(Cl)cc2Cl)C1=O)C1=COCCO1,?,?,15µM,?,?,12µM
CC(Oc1ccc(Br)cc1)C(=O)N(Cc1ccccc1)c1c(N)n(Cc2ccccc2)c(=O)[nH]c1=O (stereo not given),–,–,23µM,–,–,21µM
CCc1nnc(NC(=O)C2CCCN2C(=O)Nc2ccccc2)s1 (stereo not given),–,–,–,–,–,–
CC(=O)Nc1ccc(NS(=O)(=O)c2ccc(CN3C(=O)c4cccnc4C3=O)cc2)cc1,–,–,–,–,–,–
Cn1cnc(S(=O)(=O)N2CCN(C(c3ccc(F)cc3)c3ccc(F)cc3)CC2)c1,–,–,–,–,?,–
Cc1cc2oc(C(=O)N(Cc3ccccc3F)C3CCS(=O)(=O)C3)c(C)c2cc1Cl (stereo not given),·,–,?,–,·,16.4µM
CC(=O)Nc1ccc(S(=O)(=O)N2CCN=C2SCc2ccc(C)cc2)cc1,–,–,?,–,–,?
Cc1ccc(S(=O)(=O)N2CCC(=O)N([C@H](COCc3ccc(C(F)(F)F)cc3)Cc3ccccc3)CC2)cc1,–,–,?,?,–,?
COc1ccc(-c2ccc(-c3cc(=O)oc4c(C(C)C)ccc(C)c34)cc2)cc1,–,–,23µM,–,–,21µM
O=C(NCc1cccc(C(F)(F)F)c1)c1csc(COCCO)n1,–,–,–,–,–,–
COCCn1c(SCC(=O)Nc2cccc(C(=O)OC)c2)nc2ccccc2c1=O,–,–,21µM,–,–,?
N#CC(C#N)=C1C=CC=CN1/C(=C\c1ccccc1Cl)C(=O)c1ccccc1,2.59µM,?,0.581µM,?,?,1.16µM
CCC(C)C(CO)NCCCn1cnc2c(SC)ncnc21 (stereo not given),–,–,–,–,–,–
CCOC(=O)c1[nH]c(C)c(CCC(=O)N2CCN(c3cc(Cl)ccc3C)CC2)c1C,·,–,?,–,·,23µM
COc1ccc(-c2cc(C(=O)Nc3ccc(C(N)=O)cc3)c3ccccc3n2)cc1,?,?,8.2µM,–,?,6.5µM
O=C(NCc1ccc(F)cc1)C1CCN(c2ncnc3c2nc2n3CCCCC2)CC1,·,–,–,?,·,?
Cc1ccc(-c2nc3sc(CCNC(=O)c4ccco4)c(C)n3n2)cc1,·,–,?,–,·,18µM
CCOC(=O)C1(CCOc2ccccc2)CCN(Cc2ccc(-n3cccn3)cc2)CC1,?,?,?,–,?,16µM
Nc1c(C(=O)NCC2CCCO2)c2nc3ccccc3nc2n1-c1ccccc1 (stereo not given),?,?,16µM,–,?,16µM
CCCCN(C(=O)C(C)Oc1ccc(Br)cc1)c1c(N)n(CC(C)C)c(=O)[nH]c1=O (stereo not given),–,–,–,–,–,–
Cc1c(CN2CCc3c([nH]c4ccccc34)C2C2CCCCC2)cnn1C (stereo not given),–,–,–,–,–,16.4µM
O=S1(=O)N=C(Oc2ccc3ccccc3c2)c2ccccc21,·,–,·,–,·,·
COc1ccc(Cl)cc1NC(=O)CN(C)C(=O)c1sccc1-c1ccccc1,–,–,?,–,–,?
COc1cc(/C=C(\C#N)c2nc3ccc(C)cc3[nH]2)cc([N+](=O)[O-])c1O,–,–,?,–,–,20.6µM
SMILES,HT1080 IDH1KD tx,KB-V1 cytotox,TDP1 cell CPT,KB-3-1 cytotox,HT1080NT lethal,DT40 TDP1 no CPT
O=C(NNC1=C(C(=O)C(F)(F)F)CCC1)c1ccc(Cl)cc1,7.9µM,–,?,–,?,?
Cc1ccc(C)c(N(CC(=O)NC2CCCCC2)C(=O)CNC(=O)c2ccco2)c1,–,?,–,–,–,–
COc1ccc(/C=N/Nc2nncn2N)cc1Br,?,–,?,–,16.4µM,?
CC1(C)Cc2c(sc3c2C2=NCCN2C=N3)CS1,–,–,–,–,–,16µM
CCN(Cc1cc(=O)n2cc(Cl)c(C)c(Cl)c2n1)Cc1nc2ccccc2c(=O)[nH]1,–,–,–,–,–,18.4µM
COc1ccccc1NS(=O)(=O)c1ccc(C(=O)NCc2ccco2)cc1,–,?,10.3µM,–,–,?
COc1cc(=O)n2c(c1C(=O)NCc1ccco1)CCN(Cc1ccc3ccccc3c1)CC2,·,·,–,·,·,–
Cc1ccc(N(CC(=O)N2CCN(c3ccc(Cl)cc3)CC2)S(=O)(=O)c2c(C)noc2C)cc1,·,–,?,?,·,23µM
CC1(C(=O)Nc2cccc(C#N)c2)CCN1C(=O)C1(c2ccccc2)CC1 (stereo not given),–,–,5.2µM,–,?,?
Cc1ccc(N2C(=O)CC(Sc3nc(C)cc(C)n3)C2=O)cc1 (stereo not given),?,?,7.3µM,?,?,8.2µM
CC(=O)c1ccc(NC(=S)NCCc2ccc(S(N)(=O)=O)cc2)cc1,–,–,–,–,–,?
COc1cccc(C(=O)N(Cc2nc(-c3ccc(C)cc3)no2)C(C)C)c1,–,–,18.4µM,–,–[9.24 µM],?
COc1ccc(/C=C2\SC(=O)N(CCNC(=O)Cc3coc4cc(OC)ccc34)C2=O)cc1,–,5.8µM,?,?,–,?
Cc1cccc(N=Nc2c(C)nn(-c3ccccc3)c2N)c1C,–,–,?,–,–,?
CCC(=O)Nc1ccc2nc(SCC(=O)N3CCOCC3)sc2c1,–,–,–,–,–,–
COc1ccc(-c2c[n+](CC(=O)c3ccccc3)c3n2CCCCC3)cc1,?,–,7.31µM,?,?,4.11µM
COc1cccc(Cn2c(=O)c(C)nc3cnc(OC)nc32)c1,·,·,–,·,·,–
CCOC(=O)CN(C(=O)COc1nc(-c2ccccc2)cc(C)c1C#N)c1ccccc1C,–,–,16.4µM,3.66µM,–,10.3µM
Cc1ccc(Cn2cc(CN3CC(N4CCN(Cc5ccccc5F)CC4)CS3(=O)=O)nn2)cc1 (stereo not given),–,10.3µM,?,?,–,16.4µM
CC(=O)c1cccc(-c2ccnc3c2CC(C(=O)NCc2ccco2)O3)c1 (stereo not given),1.3µM,0.92µM,0.82µM,1.2µM,?,0.82µM
COc1ccc(N(C(=O)CNC(=O)c2ccco2)C(C(=O)NC2CCCC2)c2ccco2)cc1 (stereo not given),–,–,–,–,–,–
CCc1nc2c(OCC(=O)C(C)(C)C)cccn2c1N(C)C(=O)C(C)C,–,–,?,–,–,–
O=C(N/N=C/c1cc(Cl)c(O)c(Cl)c1)c1cc2c(ccc3ccccc32)o1,?,–,?,–,–,?
O=C(CSc1ccc(F)cc1)Nc1ccc(N2CCOCC2)c(Cl)c1,–,–,–,–,–,?

# Compound activity: PubChem BioAssay, National Center for Advancing Translational Sciences (NCATS)
